Laboratory results from PubChem BioAssay (NCATS).
Records with an inconclusive call do not appear. A call without a number means that no potency is given here. Activity calls are given as the source filed them. Calls come from the whole dose curve; as a rule, active = well fitted cell-killing curve with a large enough effect; inconclusive = small, poorly fitted or top-dose-only effect, or effect the other way; inactive = flat fitted curve, though single readings scatter.

How the values were obtained:
Experiment in all cases: Primary qHTS to identify gynecologic anti-cancer compounds using libraries of approved drugs and bioactive compounds (AID 1345084); note: nearly all actives have a fitted effect of over 55% in size
Settings in all cases: Gynecologic cancer cell panel viability, ATPlite luminescence, 48 h; series mostly up to 57.5 µM
[1] = test system: OV90
In short: (§1)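 Cell viability after 48 h drug treatment, ATPlite luminescence readout; five doses.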

[2] = test system: PA-1
In short: as §1

[3] = test system: SKOV3
In short: as §1

[4] = test system: Tov-21-G
In short: as §1

[5] = test system: Tov112D
In short: as §1
Potency is the fitted concentration of half-maximal effect.

## CC(C)(C)C(=O)CN1C(=O)[C@H](NC(=O)Nc2cccc(C(=O)O)c2)CN(C2CCCCC2)c2ccccc21
[1]
  Potency: inactive
[2]
  Potency: inactive
[3]
  Potency: inactive
[4]
  Potency: inactive
[5]
  Potency: inactive

## CCCCCCOc1cc2c(cc1N(C)c1ncc(C(=O)O)cn1)C(C)(C)CCC2(C)C
[1]
  Potency: inactive
[2]
  Potency: inactive
[3]
  Potency: inactive
[4]
  Potency: inactive
[5]
  Potency: inactive

## O=C(NCC(O)CO)c1ccncc1Nc1ccc(I)cc1F (stereo not given)
[1]
  Potency: 0.0794 µM (active)
[2]
  Potency: inactive
[3]
  Potency: inactive
[4]
  Potency: 1.58 µM (active)
[5]
  Potency: inactive

## O=C1CSc2ccccc2N1Cc1cccc(C(F)(F)F)c1
[1]
  Potency: inactive
[2]
  Potency: inactive
[3]
  Potency: inactive
[4]
  Potency: inactive
[5]
  Potency: inactive

## C=C1CCC2C(C)(C)C(O)CCC2(C)C1CCC(C)CCO (stereo not given)
[1]
  Potency: inactive
[2]
  Potency: inactive
[3]
  Potency: inactive
[4]
  Potency: inactive
[5]
  Potency: inactive

## CC(=O)NC1C(OC(C)(C)C2CCC3(C)C=C(C4CCC5C4(C)CC(O)C4OC(C(C)(C)O)CCC45C)CCC3O2)OC(CO)C(O)C1O (stereo not given)
[1]
  Potency: inactive
[2]
  Potency: inactive
[3]
  Potency: inactive
[4]
  Potency: inactive
[5]
  Potency: inactive

## Cc1cc(Cl)ccc1COc1ccnn1-c1cc(C(=O)O)ccn1
[1]
  Potency: inactive
[2]
  Potency: inactive
[3]
  Potency: inactive
[4]
  Potency: inactive
[5]
  Potency: inactive

## CC1COC2(OC3CC4C5CC(O[C@@H]6O[C@H](C)[C@@H](O[C@@H]7O[C@@H](C)[C@H](O)[C@@H](O)[C@H]7O)[C@H](O)[C@H]6O)C6CC(O)CCC6(C)C5CCC4(C)C3C2C)C(O)C1 (stereo not given in full)
[1]
  Potency: inactive
[2]
  Potency: inactive
[3]
  Potency: inactive
[4]
  Potency: inactive
[5]
  Potency: inactive

## O=C1N=C(N2CCOCC2)CN1c1ccc(Cl)cc1
[1]
  Potency: inactive
[2]
  Potency: inactive
[3]
  Potency: inactive
[4]
  Potency: inactive
[5]
  Potency: inactive

## C=CC(C)(C)c1[nH]c2ccccc2c1C[C@@H]1NC(=O)[C@H](Cc2c[nH]c3ccccc23)NC1=O
[1]
  Potency: inactive
[2]
  Potency: inactive
[3]
  Potency: inactive
[4]
  Potency: inactive
[5]
  Potency: inactive

## CCCN1CCN(c2ccc(C(=O)NC3(C(=O)NCC#N)CCCCC3)cc2)CC1
[1]
  Potency: inactive
[2]
  Potency: inactive
[3]
  Potency: inactive
[4]
  Potency: inactive
[5]
  Potency: inactive

## C[C@H]1CC[C@@]2(OC1)O[C@H]1CC3C4CC[C@H]5C[C@@H](O)[C@H](O)C[C@]5(C)C4=CC(=O)[C@]3(C)[C@H]1[C@@H]2C (stereo not given in full)
[1]
  Potency: inactive
[2]
  Potency: inactive
[3]
  Potency: inactive
[4]
  Potency: inactive
[5]
  Potency: inactive

## CC(=O)O[C@H]1C[C@@]2(C)[C@@H](CC[C@H]3[C@@]4(C)C=CC(=O)[C@@H](C)[C@@H]4[C@H](O)C(=O)[C@@]32C)/C1=C(/CCC=C(C)C)C(=O)O
[1]
  Potency: inactive
[2]
  Potency: inactive
[3]
  Potency: inactive
[4]
  Potency: inactive
[5]
  Potency: inactive

## CC(C)(O)C1CCC(C)(C2CCC3(C)C4CCC5C(C)(C(=O)OC6OC(CO)C(O)C(O)C6O)C(O)CC(O)C56CC46CCC23C)O1 (stereo not given)
[1]
  Potency: inactive
[2]
  Potency: inactive
[3]
  Potency: inactive
[4]
  Potency: inactive
[5]
  Potency: inactive

## CC(C)CC1NC(=O)C(C)NC(=O)C(CC(C)C)OC(=O)CCCNC1=O (stereo not given)
[1]
  Potency: inactive
[2]
  Potency: inactive
[3]
  Potency: inactive
[4]
  Potency: inactive
[5]
  Potency: inactive

## COC(=O)c1ccnc(-c2cc(C(=O)NCCc3ccccc3)ccn2)c1
[1]
  Potency: inactive
[2]
  Potency: inactive
[3]
  Potency: inactive
[4]
  Potency: inactive
[5]
  Potency: inactive

## OC[C@H]1O[C@@H](OC(CCCCc2ccc(O)cc2)CCc2ccc(O)cc2)[C@H](O)[C@@H](O)[C@@H]1O (stereo not given in full)
[1]
  Potency: inactive
[2]
  Potency: inactive
[3]
  Potency: inactive
[4]
  Potency: inactive
[5]
  Potency: inactive

## COC(=O)C1(C)CCC2(C(=O)O)CCC3(C)C(=CCC4C5(C)CC(O)C(OC6OCC(O)C(O)C6O)C(C)(CO)C5CCC43C)C2C1 (stereo not given)
[1]
  Potency: inactive
[2]
  Potency: inactive
[3]
  Potency: inactive
[4]
  Potency: inactive
[5]
  Potency: inactive

## C[C@@H]1CC[C@]2(C(=O)O)CC[C@]3(C)C(=CCC4[C@@]5(C)CC[C@H](O)C(C)(C)C5C(O)C[C@]43C)[C@@H]2[C@]1(C)O (stereo not given in full)
[1]
  Potency: inactive
[2]
  Potency: inactive
[3]
  Potency: inactive
[4]
  Potency: inactive
[5]
  Potency: inactive

## CC(=O)C12OC(C)(C)OC1CC1C3CCC4=CC(=O)C=CC4(C)C3(F)C(O)CC12C (stereo not given)
[1]
  Potency: inactive
[2]
  Potency: inactive
[3]
  Potency: inactive
[4]
  Potency: inactive
[5]
  Potency: inactive

## COc1ccc(-c2ccc(-c3cn(C(=O)N4CCCCC4c4ccccc4)nn3)cc2)cc1 (stereo not given)
[1]
  Potency: inactive
[2]
  Potency: inactive
[3]
  Potency: inactive
[4]
  Potency: inactive
[5]
  Potency: inactive

## O=C(Nc1ccc(S(=O)(=O)Nc2ccccc2Cl)c(Cl)c1)c1ccccn1
[1]
  Potency: inactive
[2]
  Potency: inactive
[3]
  Potency: inactive
[4]
  Potency: inactive
[5]
  Potency: inactive

## CC1=C(CCC(C)CC(=O)O)[C@@]2(C)CCCC(C)(C)C2CC1=O (stereo not given in full)
[1]
  Potency: inactive
[2]
  Potency: inactive
[3]
  Potency: inactive
[4]
  Potency: inactive
[5]
  Potency: inactive

## Cc1[nH]c2ccccc2c1CCNC(=O)c1ccccc1F
[1]
  Potency: inactive
[2]
  Potency: inactive
[3]
  Potency: inactive
[4]
  Potency: inactive
[5]
  Potency: inactive
